A short description of assay [1]: compound effects on lung adenocarcinoma cell viability – A549, calcein-AM fluorescence, 48 h, basal, profiling panel (AID 1162). Also: test concentration not given here. The settings on record: higher = more signal.
The nature of assay [2]: compound effects on differentiated 3T3-L1 adipocyte viability – cell-based, 3T3-L1 adipocytes, calcein-AM fluorescence, 48 h, basal, profiling panel (AID 1163). Also: test concentration not given here. The settings on record: 3T3-L1 adipocytes viability, higher = more signal.
Assay [3] is described as follows: compound effects on hepatocellular carcinoma cell viability – HepG2, calcein-AM fluorescence, 48 h, basal, profiling panel (AID 1164). Also: test concentration not given here. The settings on record: higher = more signal.
Assay [4] in a line: compound effects on multiple myeloma cell viability – MM1S, calcein-AM fluorescence, 48 h, basal, profiling panel (AID 1165).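 Also: viability of MM1S multiple myeloma cells under basal unstimulated conditions; test concentration not given here.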 The settings on record: higher = more signal.
Assay [5] can be described thus: calcein-AM signal in unstimulated myeloma cells – cell-based, calcein-AM fluorescence, 48 h, PK04 Diversity Set, profiling panel (AID 1166).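 Also: cells grown under basal conditions without added stimulus; test concentration not given here.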 The settings on record: RPMI8226 myeloma viability, higher = more signal.
Assay [6] is described as follows: JC-1 mitochondrial signal, unstimulated HepG2 cells – cell-based, JC-1 fluorescence, 24 h, 100 nL compound, profiling panel (AID 1167). Also: test concentration not given here. The settings on record: HepG2 mitochondrial potential, higher = more signal.
Assay [7] is described as follows: JC-1 mitochondrial signal, unstimulated adipocytes – cell-based, JC-1 fluorescence, 3T3-L1 adipocytes, 24 h, 100 nL compound, profiling panel (AID 1168). Also: test concentration not given here. As to conditions: JC-1 mitochondrial fluorescence, higher = more signal, called active from +8 up or from −8 down.
Assay [8] in a line: JC-1 mitochondrial signal, unstimulated myeloma cells – cell-based, JC-1 fluorescence, RPMI8226, 24 h, 100 nL compound, profiling panel (AID 1169). Also: test concentration not given here. As to conditions: JC-1 mitochondrial potential fluorescence, higher = more signal.
The nature of assay [9]: JC-1 mitochondrial signal, unstimulated MM1S myeloma – cell-based, JC-1 fluorescence, 24 h, 100 nL compound, profiling panel (AID 1170). Also: test concentration not given here. As to conditions: MM1S mitochondrial potential, higher = more signal.
Assay [10] is described as follows: resazurin metabolic signal in A549 cells – cell-based, resazurin fluorescence, 24 h, PK04 Diversity Set, profiling panel (AID 1171). Also: test concentration not given here. As to conditions: A549 viability, higher = more signal, called active from +8 up or from −8 down.
Assay [11] in a line: resazurin metabolic signal in HepG2 cells – cell-based, resazurin fluorescence, 24 h, PK04 Diversity Set, profiling panel (AID 1172). Also: test concentration not given here. As to conditions: HepG2 viability, higher = more signal.
A short description of assay [12]: budding yeast growth changes without added modifier – OD600, strain BY4716, 24 h, basal condition, primary screen (AID 1173). The settings on record: S. cerevisiae BY4716 growth, OD600, 24 h; higher = more signal, called active from +8 up or from −8 down.
Assay [13] in a line: viability profiling in MM1S myeloma cells – cell-based, resazurin fluorescence, basal, 24 h, PK04 Diversity Set, profiling panel (AID 1174). Also: test concentration not given here. The settings on record: higher = more signal, called active from +8 up or from −8 down.
In assay [14] the target is Dihydroorotate dehydrogenase (quinone), mitochondrial (Plasmodium falciparum (isolate 3D7)) (UniProt Q08210). Put plainly: inhibition of P. falciparum DHODH – biochemical, C-terminal His tag, absorbance 600 nm, primary screen (AID 1175).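 Also: recombinant parasite enzyme with a five histidine tag at its C terminus; test concentration not given here.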 As to conditions: PfDHODH enzyme, DCIP absorbance 600 nm; higher = more signal, called active from +8 up or from −8 down.
Assay [15] is described as follows: inhibition of PAO1 biofilm formation – strain PAO1, LB-PBS medium, absorbance 600 nm, primary screen (AID 1176). Also: test concentration not given here. As to conditions: P. aeruginosa PAO1 growth/biofilm, A600, 12 h; higher = more signal.
Assay [16] can be described thus: growth modulation of vineyard yeast isolate – strain RM11-1a, OD600, basal, 24 h, primary screen (AID 1177).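 Also: cultures grown under basal conditions with no added stressor; test concentration not given here.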 As to conditions: S. cerevisiae RM11-1a growth, OD600, 24 h; higher = more signal, called active from +8 up or from −8 down.
Assay [17] in a line: growth of efflux-deficient E. coli DRC39 – strain DRC39, OD650, 24 h, E. coli filamentation inducers, primary screen (AID 1178).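 Also: growth measured as culture turbidity by optical density at 650 nm; test concentration not given here.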 The settings on record: E. coli DRC39 acrAB, higher = more signal, called active from +8 up or from −8 down.
Assay [18] is described as follows: growth of efflux-deficient E. coli DRC39 – strain DRC39, OD650, 48 h, E. coli filamentation inducers, primary screen (AID 1179).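 Also: screen aims at cell division blockers that make cells filament.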 As to conditions: E. coli DRC39 delta-acrAB growth, higher = more signal, called active from +8 up or from −8 down.
Assay [19] can be described thus: viability profiling in RPMI8226 myeloma cells – cell-based, resazurin fluorescence, basal, 24 h, PK04 Diversity Set, profiling panel (AID 1180).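 Also: RPMI8826 multiple myeloma cell line at 5000 cells per well; test concentration not given here.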 The settings on record: higher = more signal.
Assay [20] addresses E3 ubiquitin-protein ligase XIAP (Homo sapiens) (UniProt P98170). The assay can be described thus: small molecules binding XIAP protein – biophysical, small-molecule microarray, fluorescence 635 nm, primary screen (AID 1181).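 Also: score merges 667 nm emission and signal to noise over triplicate slides.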 As to conditions: higher = more signal.

Consider nine compounds from PubChem BioAssay.

The structures appear in SMILES notation. The source made the active and inactive calls. Unless noted, no rule for the calls is given here.

Dihydroorotate dehydrogenase (quinone), mitochondrial (Plasmodium falciparum (isolate 3D7)), sequence (Q08210 whole entry, looked up): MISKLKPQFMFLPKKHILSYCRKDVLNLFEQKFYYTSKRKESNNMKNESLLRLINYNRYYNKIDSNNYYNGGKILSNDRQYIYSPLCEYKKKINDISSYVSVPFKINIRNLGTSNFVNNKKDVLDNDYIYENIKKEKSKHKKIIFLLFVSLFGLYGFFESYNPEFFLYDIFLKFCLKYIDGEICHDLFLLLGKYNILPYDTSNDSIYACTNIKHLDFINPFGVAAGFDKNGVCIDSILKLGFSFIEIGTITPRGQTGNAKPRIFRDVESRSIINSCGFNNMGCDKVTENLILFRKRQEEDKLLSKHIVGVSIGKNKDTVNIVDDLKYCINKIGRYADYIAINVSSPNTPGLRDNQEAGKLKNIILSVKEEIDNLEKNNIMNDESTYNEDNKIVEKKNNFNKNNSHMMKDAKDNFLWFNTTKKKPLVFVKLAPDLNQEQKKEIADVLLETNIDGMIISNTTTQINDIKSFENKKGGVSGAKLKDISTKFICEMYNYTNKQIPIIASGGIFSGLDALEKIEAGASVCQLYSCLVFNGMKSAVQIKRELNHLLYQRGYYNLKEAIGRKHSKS
E3 ubiquitin-protein ligase XIAP (Homo sapiens), sequence (P98170 whole entry, looked up): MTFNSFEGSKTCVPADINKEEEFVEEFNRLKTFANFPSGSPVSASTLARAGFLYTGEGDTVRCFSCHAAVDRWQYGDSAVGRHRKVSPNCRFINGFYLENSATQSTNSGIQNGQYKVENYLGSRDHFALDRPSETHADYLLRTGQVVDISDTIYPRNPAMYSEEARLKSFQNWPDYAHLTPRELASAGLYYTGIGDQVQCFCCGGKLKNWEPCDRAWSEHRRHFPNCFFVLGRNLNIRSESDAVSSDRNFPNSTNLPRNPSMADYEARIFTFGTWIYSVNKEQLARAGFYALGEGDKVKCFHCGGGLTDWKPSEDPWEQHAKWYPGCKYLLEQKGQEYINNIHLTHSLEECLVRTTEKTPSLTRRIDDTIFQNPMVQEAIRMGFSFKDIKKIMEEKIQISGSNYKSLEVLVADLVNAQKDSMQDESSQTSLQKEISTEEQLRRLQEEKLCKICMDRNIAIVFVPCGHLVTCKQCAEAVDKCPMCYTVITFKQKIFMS

On to `O=C1NC(=O)C2C1C=CC(C(O)c1cc(C(F)(F)F)cc(C(F)(F)F)c1)N2Nc1ccccn1` (stereo not given), for which the z-score was -1.02 in [1]; -0.485 in assay [2]; -0.165 in assay [3]; 0.34 in [4]; -0.559 in assay [5]; -0.326 in assay [6]. Further, the z-score in assay [7] is -0.169 (inactive); in assay [8], 0.372; in [9] it was -0.204; in assay [10], -0.568 (inactive); in [11] it was -0.85; in assay [12] it was 0.885 (inactive). Also, the z-score in assay [13] was -1.27 (inactive); in assay [15] it was 1.36 (inactive); in [16], 0.0176 (inactive); in assay [17] it was -0.509 (inactive); in assay [18], -1.42 (inactive); in assay [19], -1.2. Further, the composite z-score in assay [14] is -1.14 (inactive); in assay [20], -0.152.
Consider `COC(=O)[C@@]1(Cc2ccc(OC)cc2)[C@H]2c3cc(C(=O)N4CCCC4)n(Cc4ccc(O)c(OC)c4)c3C[C@H]2CN1C(=O)c1ccccc1`, for which the z-score in assay [1] is -0.226; in assay [2] it was 0.174; in assay [3], 0.321; in assay [4], 0.11; in [5], -0.243; in assay [6], 2.27. The z-score in assay [7] is -0.183 (inactive); in assay [8] it was -0.221; in assay [9] it was -0.933; in [10] it was -1.47 (inactive); in [11], -1.76; in assay [12], 1.19 (inactive). The z-score in [13] is -0.431 (inactive); in [15] it was 0.591 (inactive); in assay [16] it was 0.609 (inactive); in [17], -0.446 (inactive); in [18], -0.0429 (inactive); in [19], -2.77. Moreover, the composite z-score in [14] was 0.191 (inactive); in assay [20] it was 0.227.
On to `CNS(=O)(=O)c1ccc(C)cc1`, for which the z-score in assay [1] is 0.753; in assay [2] it was 0.451; in assay [3], 1.4; in assay [4], 0.269; in [5], 0.0427; in assay [6] it was 0.384. Also, the z-score in assay [7] is 1 (inactive); in [8], -0.049; in [9] it was 0.937; in assay [10] it was -0.126 (inactive); in assay [11], 0.925; in [12], -1.13 (inactive). For the same compound, the z-score in assay [13] was 0.68 (inactive); in [15], 0.426 (inactive); in assay [16], -1.4 (inactive); in assay [17], 0.738 (inactive); in assay [18] it was 0.774 (inactive); in [19] it was -0.149. The composite z-score in assay [14] is -1.05 (inactive); in assay [20], -0.328.
With `C=CC[C@]1(C(=O)NCCCOC)N=C(c2ccc(OCCCO)cc2)O[C@H]1c1ccccc1CN=[N+]=[N-]`, the z-score is 0.566 in [1]; 0.243 in assay [2]; 0.716 in assay [3]; -1.86 in assay [4]; -0.134 in [5]; 1.76 in [6]. For the same compound, the z-score in assay [7] was -0.299 (inactive); in assay [8], -1.25; in assay [9], -0.142; in assay [10] it was -0.0227 (inactive); in [11], 0.127; in assay [12], -0.024 (inactive). Besides, the z-score was -0.266 (inactive) in assay [13]; 0.978 (inactive) in assay [15]; -0.755 (inactive) in [16]; -0.161 (inactive) in assay [17]; -0.347 (inactive) in assay [18]; -0.257 in assay [19]. The composite z-score is -0.339 (inactive) in assay [14] and -0.0134 in assay [20].
In the case of `CCCC[C@@H]1C[C@H]1[C@@H](NC(=O)c1ccco1)c1ccccc1C(F)(F)F`, the z-score in assay [1] was -2.09; in assay [2], -1.51; in [3], -0.489; in assay [4], -1.1; in [5] it was -0.484; in assay [6], -1.7. Besides, the z-score in assay [7] was -1.22 (inactive); in [8], -0.583; in assay [9], -0.481; in assay [10], -0.26 (inactive); in assay [11], -0.153; in assay [12] it was 1.67 (inactive). Besides, the z-score was -1.25 (inactive) in [13]; -0.0298 (inactive) in [15]; -0.064 (inactive) in [16]; -0.714 (inactive) in assay [17]; -0.127 (inactive) in assay [18]; -0.594 in assay [19]. Besides, the composite z-score is -0.265 (inactive) in assay [14] and 0.271 in [20].
As for `CC(C)C[C@@H]1NC(=O)[C@H](C(C)C)NC(=O)[C@@]23C(=O)N[C@@H](Cc4ccccc4)C2[C@H](C)[C@@]2(C)O[C@H]2C3/C=C/CC/C=C/CNC1=O` (stereo not given in full), the z-score in assay [1] is -0.642; in [2], 1.39; in assay [3], -0.504; in assay [4], -0.359; in [5], -0.789; in [6], -0.0491. Besides, the z-score was -0.321 (inactive) in [7]; 0.0651 in [8]; 1.72 in assay [9]; 0.612 (inactive) in assay [10]; 0.233 in assay [11]; -0.399 (inactive) in assay [12]. Moreover, the z-score in [13] is -0.0691 (inactive); in assay [15] it was 0.956 (inactive); in assay [16] it was 0.388 (inactive); in [17], 1.04 (inactive); in assay [18], 0.408 (inactive); in assay [19] it was 0.628. Further, the composite z-score in [14] was -0.313 (inactive); in assay [20], -0.243.
With `O=C1N(Cc2ccccc2)c2ccccc2[C@@H]2OC(c3ccc(OCCCO)cc3)=N[C@]12CCS(=O)(=O)c1ccccc1`, the z-score was -0.221 in [1]; 0.0205 in assay [2]; 0.455 in [3]; -0.527 in [4]; 0.144 in assay [5]; -1.33 in assay [6]. The z-score in assay [7] is 1.86 (inactive); in assay [8], -0.669; in assay [9], -0.605; in assay [10] it was 0.404 (inactive); in assay [11], -0.477; in assay [12] it was 1.48 (inactive). The z-score in [13] is -0.444 (inactive); in assay [15], 1.71 (inactive); in assay [16], 2.25 (inactive); in assay [17] it was -0.0853 (inactive); in [18], -0.292 (inactive); in [19], -0.18. In addition, the composite z-score in [14] is -0.244 (inactive); in [20], -0.0918.
For `Oc1ccc2cc[n+](Cc3sc4ccccc4c3Cl)cc2c1`, the z-score in assay [1] is -0.66; in [2], 0.552; in assay [3], -0.934; in assay [4], 0.241; in assay [5], -1.86; in assay [6] it was -1.4. Moreover, the z-score in [7] was -0.0649 (inactive); in assay [8], 0.376; in [9], 1.78; in [10], -0.655 (inactive); in assay [11] it was -1.23; in assay [12], -0.225 (inactive). In addition, the z-score in [13] was -1.42 (inactive); in [15] it was -0.0748 (inactive); in assay [16] it was 0.474 (inactive); in assay [17], -0.257 (inactive); in assay [18] it was -0.952 (inactive); in assay [19] it was -0.624. For the same compound, the composite z-score is -0.427 (inactive) in [14] and -0.0095 in assay [20].
For the compound `CC(C)NC(=O)[C@@]1(c2ccc([N+](=O)[O-])cc2)CC(=O)N(C2CCCCC2)[C@@H]1c1ccc(CO)cc1I`, the z-score in [1] was 1.92; in assay [2] it was 1; in assay [3], 0.243; in [4], -2.24; in [5], -2.58; in [6], 1.29. Moreover, the z-score in [7] is 0.484 (inactive); in assay [8], -0.169; in [9], 0.521; in assay [10], 0.465 (inactive); in assay [11], -0.752; in assay [12] it was -0.148 (inactive). Moreover, the z-score in assay [13] is 0.507 (inactive); in assay [15], -0.0469 (inactive); in [16], 1.4 (inactive); in assay [17], 0.543 (inactive); in assay [18] it was 0.0026 (inactive); in assay [19] it was 0.636. Further, the composite z-score in assay [14] is 0.968 (inactive); in assay [20] it was -0.177.
